Unmarked numbers belong to inactive results. For some assays here: Entries with a potency or affinity are not part of this list. Active and inactive are the calls of the source. Unless noted, the rule behind the calls is not given here.
Assays:
[1] = antimalarial activity against Dd2 strain (AID 2302;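 active = growth inhibition above 50% at the single 2 µM test dose, taken to imply half-maximal potency below 2 µM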;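 note: 0% = DMSO untreated growth and 100% = chloroquine plus artemisinin killed control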); conditions: P. falciparum Dd2 in RBCs, LDH growth readout, 72 h; at 2 µM; hits give high values
[2] = human hepatoma cell viability loss – ATP luminescence, cytotoxicity control for P. falciparum antimalarial project, primary screen (AID 2303;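 active = inhibition above 50%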;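 note: 0% = DMSO wells and 100% = digitonin-killed cells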); conditions: HepG2 viability, 24-48 h, at 10 µM, hits give high values
[3] = biological target: L-lactate dehydrogenase (Plasmodium falciparum (isolate CDC / Honduras)) (UniProt Q27743); experiment: PfLDH activity inhibition – cell lysate, 3D7 strain, counter-screen for P. falciparum growth inhibition project (AID 2304);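 note: 0% = vehicle and 100% = reference inhibitor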; conditions: P. falciparum 3D7 crude extract, LDH APAD/NBT absorbance; at 2 µM; hits give high values
Chain of L-lactate dehydrogenase (Plasmodium falciparum (isolate CDC / Honduras)) (Q27743 whole entry, looked up): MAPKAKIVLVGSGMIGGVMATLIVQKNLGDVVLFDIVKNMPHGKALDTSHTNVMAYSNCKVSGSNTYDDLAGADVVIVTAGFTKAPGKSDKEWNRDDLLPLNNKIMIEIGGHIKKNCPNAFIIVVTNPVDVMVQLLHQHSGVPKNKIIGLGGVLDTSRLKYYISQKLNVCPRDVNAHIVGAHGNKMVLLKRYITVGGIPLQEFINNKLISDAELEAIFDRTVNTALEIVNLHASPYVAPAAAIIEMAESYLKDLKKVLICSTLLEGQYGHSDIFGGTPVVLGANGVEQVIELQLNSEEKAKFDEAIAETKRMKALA

[4] = inhibition of 3D7 malaria parasite growth – strain 3D7 (AID 2306);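 note: 0% = DMSO wells and 100% = chloroquine plus artemisinin control wells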; conditions: P. falciparum 3D7 erythrocytic growth, LDH absorbance, 72 h; at 2 µM; hits give high values
[5] = biological target: Calcium-dependent protein kinase 1 (Plasmodium falciparum (isolate 3D7)) (UniProt P62344); experiment: PfCDPK1 kinase inhibitors, biochemical, TCAMS library (AID 1159585; cut-off not given, nearly all actives have IC50 up to about 0.98 µM;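 note: inhibitors leave more ATP so luminescence rises with inhibition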); conditions: recombinant PfCDPK1, Kinase-Glo ATP depletion luminescence
Chain of Calcium-dependent protein kinase 1 (Plasmodium falciparum (isolate 3D7)) (P62344 whole entry, looked up): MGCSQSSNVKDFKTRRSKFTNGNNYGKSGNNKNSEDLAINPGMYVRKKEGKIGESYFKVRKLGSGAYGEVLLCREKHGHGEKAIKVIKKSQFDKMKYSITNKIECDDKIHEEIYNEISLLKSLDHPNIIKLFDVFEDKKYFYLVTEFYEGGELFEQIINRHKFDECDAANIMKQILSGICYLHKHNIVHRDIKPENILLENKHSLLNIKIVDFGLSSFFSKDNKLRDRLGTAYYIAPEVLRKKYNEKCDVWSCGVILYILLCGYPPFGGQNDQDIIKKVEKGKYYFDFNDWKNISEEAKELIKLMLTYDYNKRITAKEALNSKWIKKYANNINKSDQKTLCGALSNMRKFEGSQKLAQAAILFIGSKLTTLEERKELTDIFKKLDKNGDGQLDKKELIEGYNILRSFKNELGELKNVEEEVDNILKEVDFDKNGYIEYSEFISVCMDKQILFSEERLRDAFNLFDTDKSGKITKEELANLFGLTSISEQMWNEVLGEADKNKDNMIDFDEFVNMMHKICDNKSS

[6] = biological target: Plasmodium falciparum protein kinase 6 (PK6, PF3D7_1337100) (UniProt Q8IDW1); experiment: PfPK6 kinase inhibitors, biochemical, TCAMS library (AID 1159586); conditions: recombinant PfPK6, Kinase-Glo ATP depletion luminescence
Chain of Plasmodium falciparum protein kinase 6 (PK6, PF3D7_1337100) (Q8IDW1 1-305): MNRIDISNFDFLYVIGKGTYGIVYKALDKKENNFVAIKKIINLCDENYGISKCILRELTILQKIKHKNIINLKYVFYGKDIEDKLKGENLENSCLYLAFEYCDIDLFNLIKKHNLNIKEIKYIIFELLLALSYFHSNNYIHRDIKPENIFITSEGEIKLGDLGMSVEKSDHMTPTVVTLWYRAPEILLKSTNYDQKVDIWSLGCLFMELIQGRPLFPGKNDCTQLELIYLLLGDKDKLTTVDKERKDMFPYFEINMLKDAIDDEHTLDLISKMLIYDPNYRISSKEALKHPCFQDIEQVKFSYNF

[7] = biological target: Protein kinase 7 (PK7), Plasmodium falciparum 3D7 (PF3D7_0213400) (UniProt Q7YTF7); experiment: inhibition of Plasmodium PK7 catalytic activity – biochemical, TCAMS antimalarial set, Kinase-Glo luminescence (AID 1159587); conditions: recombinant PfPK7, Kinase-Glo ATP depletion luminescence
Chain of Protein kinase 7 (PK7), Plasmodium falciparum 3D7 (PF3D7_0213400) (Q7YTF7 1-343): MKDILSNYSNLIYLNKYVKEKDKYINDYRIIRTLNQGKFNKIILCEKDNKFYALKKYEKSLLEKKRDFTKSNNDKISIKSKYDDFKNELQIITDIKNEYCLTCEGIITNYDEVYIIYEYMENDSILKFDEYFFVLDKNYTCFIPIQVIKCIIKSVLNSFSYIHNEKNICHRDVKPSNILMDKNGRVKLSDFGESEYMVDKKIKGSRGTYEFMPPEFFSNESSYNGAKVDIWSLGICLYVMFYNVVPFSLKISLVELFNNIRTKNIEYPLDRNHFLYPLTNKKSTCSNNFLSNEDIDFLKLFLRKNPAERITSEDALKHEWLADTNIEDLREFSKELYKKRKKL

[8] = biological target: Calcium-dependent protein kinase 4 (Plasmodium falciparum (isolate 3D7)) (UniProt Q8IBS5); experiment: PfCDPK4 kinase inhibitors, biochemical, TCAMS library (AID 1159588; cut-off not given, nearly all actives have IC50 up to about 0.91 µM); conditions: recombinant PfCDPK4, Kinase-Glo ATP depletion luminescence
Chain of Calcium-dependent protein kinase 4 (Plasmodium falciparum (isolate 3D7)) (Q8IBS5 whole entry, looked up): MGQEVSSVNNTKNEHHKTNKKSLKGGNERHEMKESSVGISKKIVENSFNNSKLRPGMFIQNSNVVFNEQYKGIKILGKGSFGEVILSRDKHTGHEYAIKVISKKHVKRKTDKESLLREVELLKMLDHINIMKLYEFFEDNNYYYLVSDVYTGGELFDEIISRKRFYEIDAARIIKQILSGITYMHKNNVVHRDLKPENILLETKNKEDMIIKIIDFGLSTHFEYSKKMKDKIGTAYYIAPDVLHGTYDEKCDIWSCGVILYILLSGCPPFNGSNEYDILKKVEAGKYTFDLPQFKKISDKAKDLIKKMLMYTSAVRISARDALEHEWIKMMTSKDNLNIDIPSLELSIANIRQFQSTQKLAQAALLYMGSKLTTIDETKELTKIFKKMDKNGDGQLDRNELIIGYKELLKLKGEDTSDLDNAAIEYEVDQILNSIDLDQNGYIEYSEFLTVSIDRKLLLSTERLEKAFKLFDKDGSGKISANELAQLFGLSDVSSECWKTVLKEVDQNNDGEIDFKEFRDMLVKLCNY

SMILES | growth inhibition [1] | inhibition [2] | inhibition [3] [%] | growth inhibition [4] | outcome [5] | outcome [6] | outcome [7] | outcome [8]
COc1ccc(CC(=O)NC(CCN2CCC3(CC2)CN(S(C)(=O)=O)c2ccccc23)c2ccc(Cl)c(Cl)c2)cc1OC (stereo not given) | 77% (active) | 10% | 7 | 92% (active) | inactive | inactive | inactive | inactive
Cc1c(S(=O)(=O)Nc2ccc3nccc(N4CCN[C@H](C)C4)c3c2)sc2ccc(Cl)cc12 | 0% | 16% | -3 | 96% (active) | inactive | inactive | inactive | inactive
CCN(CC)CCCOC(=O)c1ccc2c(c1)-c1ccc(C(=O)OCCCN(CC)CC)c3cccc-2c13 | 96% (active) | 22% | -3 | 98% (active) | inactive | inactive | inactive | inactive
COc1cc2c(cc1OC)CN(CCCCNC(=O)c1ccc(NC(=O)c3cc(Cl)cc(Cl)c3)cc1)CC2 | 75% (active) | 19% | -6 | 99% (active) | inactive | inactive | inactive | inactive
COc1cc(Cc2cnc(N)nc2N)cc(OCCCCCCN2C(=O)c3ccccc3C2=O)c1OC | 3% | 15% | 2 | 95% (active) | inactive | inactive | inactive | inactive
COc1cc2c(cc1C=CC(=O)N1CCN(Cc3nc4sc(C)c(C)c4c(=O)[nH]3)CC1)OC(C)C2 (stereo not given) | 87% (active) | -1% | -9 | 82% (active) | inactive | inactive | inactive | inactive
COc1cccc2cc(C(=O)N[C@@H](CC(C)C)C(=O)NC3CC[C@@H](C)N(C(=O)Nc4ccncc4)CC3=O)oc12 (stereo not given in full) | 90% (active) | 7% | -7 | 95% (active) | inactive | inactive | inactive | inactive
Cc1noc(C)c1-c1cccc(CNCc2cccc(-c3ccc(-c4nc5c(C)cccc5[nH]4)cc3)c2)c1 | 69% (active) | 24% | 6 | 103% (active) | inactive | inactive | inactive | inactive
Clc1ccc(-c2nc3ccc(-c4ccc5nc(-c6ccc(Cl)cc6)[nH]c5c4)cc3[nH]2)cc1 | 99% (active) | 59% (active) | -5 | 101% (active) | inactive | inactive | inactive | inactive
COc1ccc(Nc2nc(N3CCCC3)c3ccccc3n2)cc1 | 98% (active) | 40% | 2 | 102% (active) | inactive | inactive | inactive | inactive
O=S(=O)(NCCN1CCCC1)c1cccc(-c2ccc(CNCc3ccccc3)cc2)c1 | 41% | 54% (active) | -8 | 95% (active) | inactive | inactive | inactive | inactive
Cc1ccc(C(=O)NC2C(=O)NC2c2ccccc2)c(C)c1 (stereo not given) | -1% | 7% | -4 | 90% (active) | inactive | inactive | inactive | inactive
CCC(CC)(Cc1ccccc1)NC(=O)[C@H](Cc1ccc(OC)c(OC)c1)Nc1ccc(C#N)c2ccccc12 | 69% (active) | 16% | 0 | 90% (active) | inactive | inactive | inactive | inactive
Cc1nc2ccc(NC(=O)c3cc(S(=O)(=O)N(C)C)ccc3Cl)cc2s1 | 77% (active) | 20% | -2 | 91% (active) | inactive | inactive | inactive | inactive
Cc1cc2c(/C=C/C(=O)NC3CCC(CCN4CCc5ccc(C#N)cc5CC4)CC3)cccc2[nH]1 (stereo not given) | 39% | 16% | 1 | 95% (active) | inactive | inactive | inactive | inactive
CON=Cc1sc(CNCCCNc2cc(=O)c3ccccc3[nH]2)c(C)c1Br | 63% (active) | -8% | -1 | 96% (active) | inactive | inactive | inactive | inactive
CCCCCC(C)C(C)c1cc(OC(N)=O)c2c(c1)OC(C)(C)C=C2c1ccncc1 (stereo not given) | -1% | 81% (active) | 0 | 96% (active) | inactive | inactive | inactive | inactive
C[C@H]1CN(Cc2cccc(-c3cc(CNC(=O)c4cccc(CN5CCN(C/C=C/c6ccccc6)CC5)c4)ccc3F)c2)CCN1 | 46% | 98% (active) | -2 | 98% (active) | inactive | inactive | inactive | inactive
CC(C)CC(NC(=O)c1cc2ccccc2s1)C(=O)N1CCCCCC1c1ccc(C(C)(C)C)cc1 (stereo not given) | 39% | 23% | -2 | 91% (active) | inactive | inactive | inactive | inactive
CC(=O)N1CCC(C(=O)Nc2ccc(-c3cccc(-c4nc5ccc(C(F)(F)F)cc5[nH]4)c3)cc2)CC1 | 33% | 82% (active) | -9 | 88% (active) | inactive | inactive | inactive | inactive

SMILES | growth inhibition [1] | inhibition [2] | inhibition [3] [%] | growth inhibition [4] | outcome [5] | outcome [6] | outcome [7] | outcome [8]
CN(C)CCCn1c(C(=O)OC(c2ccccc2)c2ccccc2)cc2cc(OCc3ccccc3)ccc21 | 85% (active) | 12% | 0 | 82% (active) | inactive | inactive | inactive | inactive
COc1cccc(C2CCN(CCN3CCC(NC(=O)c4ccc(-c5ccc(Cl)cc5)cc4)CC3)CC2)c1 | 42% | 31% | -12 | 93% (active) | inactive | inactive | inactive | inactive
COCCNc1nc(N2CCC(CNC(=O)c3ccc(-c4ccc(C(=O)N(C)C)cc4C)cc3)CC2)nc2cc(OC)c(OC)cc12 | 97% (active) | 12% | 3 | 98% (active) | inactive | inactive | inactive | inactive
Cc1cc(N2CCCC2)nc(Nc2ccc(NC(=O)Nc3ccccc3)cc2)n1 | 100% (active) | 35% | 1 | 99% (active) | inactive | inactive | inactive | inactive
COc1cccc(-c2cc(C(=O)Nc3ccc4nc(-c5ccccc5)[nH]c4c3)[nH]n2)c1 | 65% (active) | 68% (active) | 2 | 100% (active) | inactive | inactive | inactive | inactive
Fc1ccc(CNc2nc(-c3ccc(F)c(C(F)(F)F)c3)n(-c3cccc(C(F)(F)F)c3)n2)cc1 | 80% (active) | 0% | -1 | 95% (active) | inactive | inactive | inactive | inactive
CCCCN(CCCC)CCCN(CCCN(CCCC)CCCC)c1cc(C)nc(Nc2ccc3cc(Br)ccc3c2)n1 | 99% (active) | 52% (active) | 5 | 101% (active) | inactive | inactive | inactive | inactive
COc1ccc(S(=O)(=O)NC2CCN(CCNC(=O)Nc3cc(C)nc4ccccc34)C2)cc1 (stereo not given) | 41% | -2% | 1 | 88% (active) | inactive | inactive | inactive | inactive
Cc1cc(NCCc2ccccc2)nc(/N=C(\N)Nc2ccccc2Cl)n1 | 7% | 20% | -8 | 100% (active) | inactive | inactive | inactive | inactive
OC(CNCc1ccco1)Cn1c2ccc(Br)cc2c2cc(Br)ccc21 (stereo not given) | 72% (active) | 10% | -3 | 92% (active) | inactive | inactive | inactive | inactive
Cc1cc(C)cc(NC(=S)NCCCCN2CCN(c3cccc(Cl)c3)CC2)c1 | 13% | 11% | 3 | 88% (active) | inactive | inactive | inactive | inactive
CCCN1CCC(c2c[nH]c3ccc(NC(=O)Nc4cccc(Cl)c4Cl)cc23)CC1 | 17% | 30% | 2 | 100% (active) | inactive | inactive | inactive | inactive
Cn1cnc2nc(NCCc3ccccc3)nc(NCc3cccc4ccccc34)c21 | 98% (active) | 16% | -2 | 95% (active) | inactive | inactive | inactive | inactive
OCCCCCCN=Cc1[nH]c(=S)sc1O | 1% | 7% | 4 | 91% (active) | inactive | inactive | inactive | inactive
COc1ccc(S(=O)(=O)N2CCC3(CC2)OCC(=O)NC3c2ccc(Cl)c(Cl)c2)cc1 (stereo not given) | 44% | -4% | -2 | 91% (active) | inactive | inactive | inactive | inactive
CC(C)NCC(=O)Nc1cccc(C(=O)Nc2cccc(C(F)(F)F)c2)c1 | 89% (active) | 6% | 4 | 97% (active) | inactive | inactive | inactive | inactive
FC(F)(F)c1ccc2nc(-c3ccc(-c4ccc(CNCc5ccccc5)cc4)cc3)[nH]c2c1 | 96% (active) | 22% | -5 | 101% (active) | inactive | inactive | inactive | inactive
CCOC(=O)c1c(CSc2ccccc2)oc2cc(CN(C)C)c(O)c(Cl)c12 | 70% (active) | 12% | -4 | 99% (active) | inactive | inactive | inactive | inactive
CC(C)CN1CCCN(Cc2cccc(NC(=O)c3ccc(Cl)c(Cl)c3)c2)CC1 | 9% | 10% | 0 | 91% (active) | inactive | inactive | inactive | inactive
COc1ccc(CCn2c(C3CCCCC3)nc3oc4ccccc4c(=O)c3c2=O)cc1 | 66% (active) | 12% | -2 | 91% (active) | inactive | inactive | inactive | inactive
